# A340 absorber: compounds absorbing at 340 nm; fold change at 10 µM; 65,000 tested, under 10 active; compound absorbance at 340 nm, fold over control; AID 708;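 active = at 10 µM dose, initial 340 nm absorbance at least 2 fold that of control wells; inactive = change under 2 fold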;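 note: initial absorbance extrapolated from kinetic A340 decline of NADH oxidation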
# Fluor 339 460: intrinsic fluorescence of library compounds, ex339/em460 – biochemical, MLSMR library, data from DPM-DC assay, artefact control, profiling panel; compound autofluorescence, ex339/em460 nm, NADH buffer; stronger effect = higher value; 1 = no-compound wells, NADH background; fluorescence fold increase at 10 µM; hit rate 5.5% among 65,000;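 active = at 10 µM, mean starting fluorescence two-fold or more over control wells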;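 note: signal is the first read of a kinetic run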
# NADH enzymes: inhibition of NAD/NADH coupling enzymes, library profiling; hit rate 0.02% among 65,000; IC50, µM (doses to about 10 µM); coupled PK/LDH NADH assays, four targets;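 active = single-dose screening hits from any of four coupled enzyme assays that gave an IC50 when retested across doses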;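 note: the DPM-DC format reads NADH fluorescence rather than 340 nm absorbance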
# Spn PMK inh: inhibitors of Streptococcus pneumoniae phosphomevalonate kinase | inhibition, % at 10 µM | hit rate 0.49% among 65,000 | purified PMK, PK/LDH-coupled NADH absorbance 340 nm | AID 539;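 active = top-ranked compounds by inhibition in the single 10 µM screen, taking a fixed number of the strongest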
# Spn MK inh: S. pneumoniae mevalonate kinase inhibition. purified MK, PK/LDH-coupled NADH absorbance 340 nm. inhibition, % at 10 µM. hit rate 0.48% among 65,000. AID 555;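 active = ranked among the strongest by inhibition in the single 10 µM screen, a fixed top-ranked set picked for dose follow-up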
# DPM-DC inhibit: blocks S. pneumoniae diphosphomevalonate decarboxylase. purified DPM-DC, PK/LDH coupled NADH fluorescence. calls only at 10 µM. hit rate 0.49% among 65,000;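 active = the 320 compounds with the highest percent inhibition in the single-dose primary screen, excluding strongly autofluorescent ones, cut at about 32% in these data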;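 note: kinetic rate of NADH fluorescence loss reporting ADP formed by the decarboxylase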
# Numbers stand for hits; 0 = inactive; - = no result given; + = active, no number. A selection: hits, their analogues and other compounds. The true share with any hit is near 6.5%.
SMILES,A340 absorber,Fluor 339 460,NADH enzymes,Spn PMK inh,Spn MK inh,DPM-DC inhibit
O=C(NCCCO)c1ccc2[nH]c3ccccc3c2c1,0,2.73,0,0,0,0
CSc1nsc(SCc2ccc(F)cc2)n1,0,0,0,0,0,0
CCn1c(COc2ccc(C)cc2)nnc1SCC(=O)Nc1ccc2c(c1)OCCO2,0,2.02,0,0,0,0
CCOC(=O)CSC1=NC(=O)CS1,0,0,0,0,0,0
O=C(CSc1nc(-c2ccco2)cc(C(F)(F)F)n1)NC1CCCC1,0,0,0,0,0,0
CC(C)=CCCC(C)N(C=O)C(C)CCC=C(C)C (stereo unspecified),0,0,0,0,0,0
O=C(Nc1ncc(C(F)(F)F)cc1Cl)C1COc2ccccc2O1 (stereo unspecified),0,0,0,0,0,0
CCOC(=O)c1cc(-c2ccncc2)nc2c1c(C)nn2C,0,5.06,0,0,0,-
O=c1[nH]c2cc3c(cc2cc1C(c1nnnn1CC1CCCO1)N1CCCC1)OCO3 (stereo unspecified),0,4.79,0,0,0,-
Cc1c(NC(=O)c2cc(-c3cccs3)on2)c(=O)n(-c2ccccc2)n1C,0,0,0,0,0,0
CCOc1ccc(S(=O)(=O)NCCCN2CCOCC2)c2ccccc12,0,0,0,40,0,0
CCC1CCc2c(sc(NC(=O)c3ccoc3C)c2C(N)=O)C1 (stereo unspecified),0,2.08,0,0,0,-
COc1cc(-c2nc3cnccn3c2Nc2ccc3c(c2)OCCO3)ccc1O,0,0,0,0,0,0
CCN(CC)CCCNC(=O)c1nn(-c2ccccc2OC)c(=O)c2ccccc12,0,0,0,0,0,0
CCCc1cc(C(=O)Nc2sc3c(c2C(=O)OCC)CCCC3)no1,0,2.08,0,0,0,-
COc1ccc2[nH]c(=O)c(CN(CCO)C(=O)c3ccccc3F)cc2c1,0,2.9,0,0,0,0
c1csc(-c2nnc(-c3ccc(N4CCOCC4)cc3)o2)c1,0,3.7,0,0,0,-
O=c1[nH]c(-c2ccc(Cl)cc2)nc2c1cnn2-c1ccccc1,0,2.3,0,0,0,0
S=C(NCC1CCCO1)n1nnc2ccccc21 (stereo unspecified),0,0,0,0,0,0
Nc1ccc2nc(-c3ccc(Cl)cc3)[nH]c2c1,0,2.12,0,0,0,-
COc1ccc2nc(C)cc(N3CCOCC3)c2c1,0,0,0,0,0,0
O=C(O)CCC(NS(=O)(=O)c1ccc(-c2ccccc2)cc1)C(=O)O (stereo unspecified),0,0,0,0,0,0
COc1ccc(S(=O)(=O)N2CCN(C(=O)CCC3CCCC3)CC2)cc1,0,0,0,0,0,0
CN(c1ccccc1C(=O)N1CCc2ccccc2C1)S(C)(=O)=O,0,0,0,0,0,0
CCN(CC)CCNC(=O)c1ccc(CS(=O)(=O)c2ccc(Br)cc2)o1,0,0,0,0,0,0
SMILES,A340 absorber,Fluor 339 460,NADH enzymes,Spn PMK inh,Spn MK inh,DPM-DC inhibit
Cc1nn(-c2ccc(F)cc2F)c2c1-c1nc(N3CCCC3)ncc1CC2,0,5.11,0,0,0,-
N#Cc1nc(Cc2cccc3ccccc23)oc1NCCN1CCCCC1,0,0,0,0,0,0
O=C(NC1CCCC1)c1cnn2c(C(F)(F)F)cc(-c3ccco3)nc12,0,2.9,0,0,0,0
O=C(Cn1nnc(-c2ccccc2F)n1)Nc1ccc(S(=O)(=O)NC2CCCC2)cc1,0,0,0,0,0,0
CCOC(=O)c1c(NC(=O)c2ccoc2C)sc2c1CCC2,0,2.24,0,0,0,-
Cc1cccc2cc(C#N)c(NCCNC(=O)NC3CCCCC3)nc12,0,2.07,0,0,0,0
O=C(CCN1c2ccccc2Sc2ccccc21)OCC(=O)N1CCN(C(=O)c2ccco2)CC1,0,0,0,0,0,0
COc1ccccc1CN(Cc1cc2cc(C)cc(C)c2[nH]c1=O)Cc1nnnn1CC1CCCO1 (stereo unspecified),0,0,0,26.0,0,0
COCCNc1oc(-c2ccc(Cl)cc2)nc1C#N,0,2.38,0,0,0,-
COc1cccc2sc(=NC(=O)c3ccc(S(=O)(=O)N4CCOCC4)cc3)n(C)c12,0,3.1,0,0,0,0
CCOc1ccccc1CN(Cc1ccco1)S(=O)(=O)c1ccc(-n2cnnn2)c(OC)c1,0,0,0,0,0,0
COc1ccccc1N1CCN(C(=O)c2sc3nc(-c4ccc(F)cc4)cn3c2C)CC1,0,0,0,0,0,0
O=C(COC(=O)CCc1c[nH]c(=O)[nH]1)Nc1ccccc1,0,0,0,25,0,0
Brc1ccc2nc(CSc3ncn[nH]3)cn2c1,0,0,0,0,0,0
Nc1ccnc(C(F)(F)F)c1C(=O)c1ccccc1,0,0,0,0,0,0
O=C(Nc1ccc2oc(=O)ccc2c1)c1ccco1,0,2.84,0,0,0,0
CC(=O)C(Sc1nc(-c2ccco2)nc2c1c(=O)n(C)c(=O)n2C)C(=O)N(C)C (stereo unspecified),0,2.2,0,0,0,0
O=C(CSc1nnc(-c2cccs2)o1)OCc1ccccc1,0,0,0,0,0,0
COc1ccc(CCNC(=O)CSc2nncn2N)cc1OC,0,0,0,0,0,0
COc1cccc(CNC(=O)C(CCSC)NS(=O)(=O)c2ccc3c(c2)oc(=O)n3C)c1 (stereo unspecified),0,0,0,0,0,0
CC1CCN(S(=O)(=O)c2ccc(Br)s2)CC1,0,0,0,0,0,0
CCSc1nnc(NC(=O)C2CCCN(S(=O)(=O)c3cnc[nH]3)C2)s1 (stereo unspecified),0,0,0,0,0,0
CCOC(=O)c1sc(=NC(=O)c2ccc(S(=O)(=O)N3CCOCC3)cc2)n(C)c1C,0,0,0,0,0,0
Cc1ccc(O)c(C(=O)c2cc(C#N)c(=O)n(CC3CCCO3)c2)c1 (stereo unspecified),0,0,0,0,0,0
CCC1(CC)Nc2ccccc2C(=O)N1c1ccc(NC(C)=O)cc1,0,3.7,0,0,0,-
SMILES,A340 absorber,Fluor 339 460,NADH enzymes,Spn PMK inh,Spn MK inh,DPM-DC inhibit
O=C(NCCCn1ccnc1)C(Cc1ccccc1)N1C(=O)c2ccccc2C1=O (stereo unspecified),0,0,0,0,0,0
CC(C)CCn1c(N)c(S(=O)(=O)c2cccs2)c2nc3ccccc3nc21,0,3,0,0,0,-
NC(=O)C1CCN(S(=O)(=O)c2cccc(S(=O)(=O)N3CCCCC3)c2)CC1,0,0,0,0,0,0
O=c1c(/C=N/O)c(Nc2ccccc2)nc2ccccn12,0,0,0,0,0,0
N#Cc1nc(COc2ccc(-c3ccccc3)cc2)oc1NCCCN1CCOCC1,0,0,0,0,0,0
Cc1cc(-c2nc3ncccc3o2)ccc1N,0,3,0,0,0,-
O=C(CN1CCCC1)Nc1ccc(-c2nc3cc(NC(=O)CN4CCCC4)ccc3o2)cc1,0,3.7,0,0,0,-
Cc1nc2c(-c3ccccc3)c(C)nn2c(C)c1CCC(=O)N1CCOCC1,0,0,0,0,0,0
CCOc1ccccc1NC(=O)Cn1cnc2c(cnn2-c2ccc(C)c(C)c2)c1=O,0,0,0,0,0,0
COc1ccc(S(=O)(=O)NCCCN2CCOCC2)c2ccccc12,0,0,0,0,0,0
O=C(O)C1CC(=O)N(c2ccc(OCc3c(F)cccc3Cl)cc2)C1 (stereo unspecified),0,0,0,0,0,0
O=C(CSc1nc2ccccc2nc1SCC(=O)N1CCOCC1)N1CCOCC1,0,0,0,0,0,0

# Source: PubChem BioAssay (SRMLSC)
